# Source: PubChem BioAssay AID1159580 (chemical genetic matrix, 2015)
# Hit rate of the full screen: of about 5,500 compounds, about 2,000 (36%) were called active. About 18% were inconclusive and are not listed. The list shows a part of the results. A number with no mark means an inactive call. Rule as the data show it: active = normalized growth mostly below about 0.91 (no sharp cut-off); inconclusive = no clear call, values can overlap the other calls; inactive = mostly above about 0.92.
# Test: chemical genetic growth profiling, strain panel (AID 1159580);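 also: tested at 20 µM; growth read once vehicle control cultures reached saturation at 30 °C; 1 = growth at the plate median or of vehicle wells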
# Conditions: growth OD
compound,measurement,setting,value
CN1CCC[C@@H]1CCO[C@](C)(c1ccccc1)c1ccc(Cl)cc1,normalized growth,"S. cerevisiae deletion strains, locus YJR075W, strain HOC1, stronger effect = lower value",0.92
same,normalized growth,"S. cerevisiae deletion strains, locus YKL009W, strain mrt4, stronger effect = lower value",0.977
same,normalized growth,"S. cerevisiae deletion strains, locus YKL068W, stronger effect = lower value",0.992
same,normalized growth,"S. cerevisiae deletion strains, locus YKL085W, strain MDH1 (second series), stronger effect = lower value",0.995
same,normalized growth,"S. cerevisiae deletion strains, locus YKL085W, strain MDH1, stronger effect = lower value",0.995
same,normalized growth,"S. cerevisiae deletion strains, locus YKL160W, strain elf1, stronger effect = lower value",0.977
same,normalized growth,"S. cerevisiae deletion strains, locus YKL190W, strain CNB1, stronger effect = lower value",0.977
same,normalized growth,"S. cerevisiae deletion strains, locus YKR001C, strain vps1, stronger effect = lower value",1.02
same,normalized growth,"S. cerevisiae deletion strains, locus YKR026C, strain gcn3, stronger effect = lower value",1.02
same,normalized growth,"S. cerevisiae deletion strains, locus YKR091W, strain srl3, stronger effect = lower value",1
same,normalized growth,"S. cerevisiae deletion strains, locus YLL001W, strain dnm1, stronger effect = lower value",0.946
same,normalized growth,"S. cerevisiae deletion strains, locus YLL026W, stronger effect = lower value",0.988
same,normalized growth,"S. cerevisiae deletion strains, locus YLL041C, strain sdh2, stronger effect = lower value",0.992
same,normalized growth,"S. cerevisiae deletion strains, locus YLR027C, strain aat2, stronger effect = lower value",0.98
same,normalized growth,"S. cerevisiae deletion strains, locus YLR039C, strain RIC1, stronger effect = lower value",1.41 [resistant] (active)
same,normalized growth,"S. cerevisiae deletion strains, locus YLR058C, strain SHM2, stronger effect = lower value",0.994
same,normalized growth,"S. cerevisiae deletion strains, locus YLR102C, strain apc9, stronger effect = lower value",0.997
same,normalized growth,"S. cerevisiae deletion strains, locus YLR113W, strain HOG1, stronger effect = lower value",0.969
same,normalized growth,"S. cerevisiae deletion strains, locus YLR221C, strain rsa3, stronger effect = lower value",0.932
same,normalized growth,"S. cerevisiae deletion strains, locus YLR258W, strain gsy2, stronger effect = lower value",0.977
same,normalized growth,"S. cerevisiae deletion strains, locus YLR262C, strain YPT6 (second series), stronger effect = lower value",1.07
same,normalized growth,"S. cerevisiae deletion strains, locus YLR262C, strain YPT6, stronger effect = lower value",1.46 [resistant] (active)
same,normalized growth,"S. cerevisiae deletion strains, locus YLR268W, strain sec22, stronger effect = lower value",0.929
same,normalized growth,"S. cerevisiae deletion strains, locus YLR320W, strain mms22, stronger effect = lower value",0.878
same,normalized growth,"S. cerevisiae deletion strains, locus YLR330W, strain CHS5, stronger effect = lower value",1.02
same,normalized growth,"S. cerevisiae deletion strains, locus YLR342W, strain FKS1 (second series), stronger effect = lower value",0.834
same,normalized growth,"S. cerevisiae deletion strains, locus YLR342W, strain FKS1, stronger effect = lower value",0.893 (active)
same,normalized growth,"S. cerevisiae deletion strains, locus YLR357W, strain rsc2, stronger effect = lower value",1.01
same,normalized growth,"S. cerevisiae deletion strains, locus YLR370C, strain arc18, stronger effect = lower value",0.966
same,normalized growth,"S. cerevisiae deletion strains, locus YLR371W, strain rom2, stronger effect = lower value",0.994
same,normalized growth,"S. cerevisiae deletion strains, locus YLR384C, strain iki3, stronger effect = lower value",1.01
same,normalized growth,"S. cerevisiae deletion strains, locus YLR418C, strain cdc73, stronger effect = lower value",0.682 (active)
same,normalized growth,"S. cerevisiae deletion strains, locus YML016C, strain PPZ1, stronger effect = lower value",1.02
same,normalized growth,"S. cerevisiae deletion strains, locus YML032C, strain rad52, stronger effect = lower value",0.98
same,normalized growth,"S. cerevisiae deletion strains, locus YML120C, strain ndi1, stronger effect = lower value",1
same,normalized growth,"S. cerevisiae deletion strains, locus YML124C, strain tub3, stronger effect = lower value",0.994
same,normalized growth,"S. cerevisiae deletion strains, locus YMR058W, strain fet3, stronger effect = lower value",0.953
same,normalized growth,"S. cerevisiae deletion strains, locus YMR078C, strain ctf18, stronger effect = lower value",0.993
same,normalized growth,"S. cerevisiae deletion strains, locus YMR125W, strain sto1, stronger effect = lower value",0.96
same,normalized growth,"S. cerevisiae deletion strains, locus YMR129W, stronger effect = lower value",0.99
same,normalized growth,"S. cerevisiae deletion strains, locus YMR205C, strain PFK2, stronger effect = lower value",0.955
same,normalized growth,"S. cerevisiae deletion strains, locus YMR223W, strain ubp8, stronger effect = lower value",0.964
same,normalized growth,"S. cerevisiae deletion strains, locus YMR231W, strain pep5, stronger effect = lower value",1.01
same,normalized growth,"S. cerevisiae deletion strains, locus YMR263W, strain SAP30, stronger effect = lower value",0.976
same,normalized growth,"S. cerevisiae deletion strains, locus YMR307W, strain GAS1, stronger effect = lower value",0.92
same,normalized growth,"S. cerevisiae deletion strains, locus YNL067W, strain RPL9B, stronger effect = lower value",0.971
same,normalized growth,"S. cerevisiae deletion strains, locus YNL071W, strain lat1, stronger effect = lower value",0.888 (active)
same,normalized growth,"S. cerevisiae deletion strains, locus YNL128W, strain TEP1, stronger effect = lower value",0.898
same,normalized growth,"S. cerevisiae deletion strains, locus YNL153C, strain GIM3, stronger effect = lower value",1
same,normalized growth,"S. cerevisiae deletion strains, locus YNL183C, strain NPR1, stronger effect = lower value",0.918
same,normalized growth,"S. cerevisiae deletion strains, locus YNL209W, strain ssb2, stronger effect = lower value",0.877 (active)
same,normalized growth,"S. cerevisiae deletion strains, locus YNL233W, strain BNI4, stronger effect = lower value",0.978
same,normalized growth,"S. cerevisiae deletion strains, locus YNL248C, strain rpa49, stronger effect = lower value",0.836 (active)
same,normalized growth,"S. cerevisiae deletion strains, locus YNL250W, strain rad50, stronger effect = lower value",0.986
same,normalized growth,"S. cerevisiae deletion strains, locus YNL271C, strain bni1, stronger effect = lower value",0.986
same,normalized growth,"S. cerevisiae deletion strains, locus YNL298W, strain CLA4, stronger effect = lower value",0.988
same,normalized growth,"S. cerevisiae deletion strains, locus YNL307C, strain MCK1, stronger effect = lower value",0.96
same,normalized growth,"S. cerevisiae deletion strains, locus YNL322C, strain KRE1 (second series), stronger effect = lower value",1.02
same,normalized growth,"S. cerevisiae deletion strains, locus YNL322C, strain KRE1, stronger effect = lower value",1.01
same,normalized growth,"S. cerevisiae deletion strains, locus YNR049C, strain mso1, stronger effect = lower value",1.01
same,normalized growth,"S. cerevisiae deletion strains, locus YNR052C, strain pop2, stronger effect = lower value",0.971
same,normalized growth,"S. cerevisiae deletion strains, locus YOL006C, strain TOP1, stronger effect = lower value",0.417 (active)
same,normalized growth,"S. cerevisiae deletion strains, locus YOL012C, strain htz1",0.791
same,normalized growth,"S. cerevisiae deletion strains, locus YOL147C, strain pex11, stronger effect = lower value",0.999
same,normalized growth,"S. cerevisiae deletion strains, locus YOR001W, strain rrp6, stronger effect = lower value",0.951
same,normalized growth,"S. cerevisiae deletion strains, locus YOR061W, strain CKA2, stronger effect = lower value",1.01
same,normalized growth,"S. cerevisiae deletion strains, locus YOR069W, strain VPS5, stronger effect = lower value",1
same,normalized growth,"S. cerevisiae deletion strains, locus YOR070C, strain gyp1, stronger effect = lower value",0.974
same,normalized growth,"S. cerevisiae deletion strains, locus YOR080W, strain dia2, stronger effect = lower value",0.994
same,normalized growth,"S. cerevisiae deletion strains, locus YOR083W, strain WHI5, stronger effect = lower value",0.93
same,normalized growth,"S. cerevisiae deletion strains, locus YOR106W, strain vam3, stronger effect = lower value",0.914
same,normalized growth,"S. cerevisiae deletion strains, locus YOR136W, strain idh2, stronger effect = lower value",0.991
same,normalized growth,"S. cerevisiae deletion strains, locus YOR144C, strain elg1, stronger effect = lower value",1
same,normalized growth,"S. cerevisiae deletion strains, locus YOR184W, strain ser1, stronger effect = lower value",0.999
same,normalized growth,"S. cerevisiae deletion strains, locus YOR231W, strain MKK1, stronger effect = lower value",0.991
same,normalized growth,"S. cerevisiae deletion strains, locus YOR265W, strain rbl2, stronger effect = lower value",0.998
same,normalized growth,"S. cerevisiae deletion strains, locus YOR270C, strain vph1, stronger effect = lower value",0.616 (active)
same,normalized growth,"S. cerevisiae deletion strains, locus YOR290C, strain snf2, stronger effect = lower value",0.957
same,normalized growth,"S. cerevisiae deletion strains, locus YOR316C, strain cot1, stronger effect = lower value",0.993
same,normalized growth,"S. cerevisiae deletion strains, locus YPL051W, strain arl3, stronger effect = lower value",0.94
same,normalized growth,"S. cerevisiae deletion strains, locus YPL055C, strain LGE1, stronger effect = lower value",0.782
same,normalized growth,"S. cerevisiae deletion strains, locus YPL078C, strain atp4, stronger effect = lower value",0.916
same,normalized growth,"S. cerevisiae deletion strains, locus YPL106C, strain sse1, stronger effect = lower value",1.02
same,normalized growth,"S. cerevisiae deletion strains, locus YPL240C, strain hsp82, stronger effect = lower value",0.992
same,normalized growth,"S. cerevisiae deletion strains, locus YPL241C, strain CIN2, stronger effect = lower value",0.999
same,normalized growth,"S. cerevisiae deletion strains, locus YPL256C, strain CLN2, stronger effect = lower value",0.979
same,normalized growth,"S. cerevisiae deletion strains, locus YPR119W, strain clb2, stronger effect = lower value",0.998
same,normalized growth,"S. cerevisiae deletion strains, locus YPR141C, strain kar3, stronger effect = lower value",0.997
same,normalized growth,"S. cerevisiae deletion strains, locus YPR163C, strain tif3, stronger effect = lower value",0.975
same,normalized growth,"S. cerevisiae deletion strains, locus YPR167C, strain met16, stronger effect = lower value",0.991
same,normalized growth,"S. cerevisiae deletion strains, strain wtn01, stronger effect = lower value",0.959
same,normalized growth,"S. cerevisiae strains, strain wild type, stronger effect = lower value",0.99
